Holding throughout (assay type): functional
Test [1] has as its system Plasmodium falciparum. Nature of the test: GSK_TCMDC: Inhibition of Plasmodium falciparum 3D7 in whole red blood cells, using parasite LDH activity as an index of growth. Test compounds present at 2uM.
Test [2] deals with Plasmodium falciparum. Nature of the test: GSK_TCMDC: Inhibition of Plasmodium falciparum Dd2 in whole red blood cells, using parasite LDH activity as an index of growth. Test compounds present at 2uM.
Test [3] has as its system HepG2. Nature of the test: GSK_TCMDC: Percent inhibition of human HepG2 cell line. Test compounds present at 10uM.

SMILES strings stand for the structures.

What is called Inhibition is the change of the read-out against control, counted positive when it falls.

In the case of `O=C(Nc1ccc(Cn2ncc(N3CCCNCC3)c(Cl)c2=O)cc1)Nc1ccc(-c2ccccc2)cc1`, the Inhibition in test [1] is reported as 93%; in test [2], 41%; in test [3] it was 12%.

Regarding `CC(C)CCNCc1ccc(OCc2cccc(C(=O)Nc3ccccc3)c2)c(I)c1.O=C(O)C(F)(F)F`, the Inhibition in test [1] amounted to 100%; in test [2], 59%; in test [3], 25%.

As for `CNC(=O)CNC(=O)COc1cccc2ccccc12`, the Inhibition was found to be 98% in test [1], 0% in test [2] and 3% in test [3].

As for `CO/C(=C\C=C\c1cc2cc(Cl)c(Cl)cc2[nH]1)C(=O)NCCCN1CCN(c2cccc(CCCO)c2)CC1`, the Inhibition is listed as 90% in test [1], 36% in test [2] and 66% in test [3].

For `CN1CCN(c2cc(NC(=O)c3ccc(-c4ccc(C#N)cc4)cc3)ccc2Cl)CC1`, the Inhibition in test [1] is reported as 100%; in test [2], 94%; in test [3], 29%.

In the case of `COC(=O)c1ccc(CN2CCC(N(Cc3cccc(Oc4ccccc4)c3)S(=O)(=O)c3ccc(NC(C)=O)cc3)CC2)cc1`, the Inhibition in test [1] came to 82%; in test [2] it was 86%; in test [3], 0%.

Consider `Cl.Oc1ccc(C2CNCCc3c2cc(O)c(OCc2ccccc2)c3Cl)cc1` (stereo not drawn), for which the values for the Inhibition in test [1], in test [2] and in test [3] were 98%, 8% and 14%, respectively.

With `COc1cc(Nc2nccc(N3CCC(NC(=O)C(C)c4ccc(Cl)cc4)C3)n2)cc(OC)c1OC` (stereo not drawn), the Inhibition is 97% in test [1], 90% in test [2] and 2% in test [3].

For the compound `COC(=O)c1cccc(CNCc2ccc(-c3ccc(-c4nc5cc(F)ccc5[nH]4)cc3)cc2)c1.O=C(O)C(F)(F)F`, the values for the Inhibition in test [1], in test [2] and in test [3] were 100%, 95% and 8%, respectively.

Turning to `Cc1noc(C)c1-c1cccc(CNCc2cccc(-c3ccc(-c4nc5ccccc5[nH]4)s3)c2)c1.O=C(O)C(F)(F)F`, the Inhibition in test [1] stood at 100%; in test [2] it was 29%; in test [3] it was 24%.

For `FC(F)(F)c1ccc2[nH]c(-c3ccc(-c4ccc(CN5CCN(c6cnccn6)CC5)cc4)s3)nc2c1.O=C(O)C(F)(F)F`, the Inhibition in test [1] came out at 100%; in test [2] it was 99%; in test [3], 23%.

As to `COc1cccc(-c2ccc3ccnc(N)c3c2)c1.O=C(O)C(F)(F)F`, the Inhibition is reported as 100% in test [1], 93% in test [2] and 40% in test [3].

As to `Clc1ccccc1C=NN=c1cc[nH]c2ccccc12`, the Inhibition is 100% in test [1], 50% in test [2] and 25% in test [3].

For `CCN(CCCN1CCCCC1)c1cc(C)nc(Nc2cccc3c2CCCC3)n1.O=C(O)C(F)(F)F`, the Inhibition in test [1] was 92%; in test [2], 46%; in test [3] it was 60%.

On to `COc1nc2c(N3CCN(CCNCc4ccc5c(n4)NC(=O)CS5)CC3)ccnc2cc1F`, for which the Inhibition in test [1] is 100%; in test [2], 96%; in test [3], 18%.

For `CCn1c(-c2ccccc2)cc2nnc3ccccc3c21`, the Inhibition is listed as 92% in test [1], 87% in test [2] and 34% in test [3].

Turning to `O=C(Nc1ccc(Br)c(C(F)(F)F)c1)c1cccc([N+](=O)[O-])c1`, the Inhibition in test [1] was 94%; in test [2], 3%; in test [3], 24%.

As to `Nc1cccc(CNCc2cccc(-c3csc(-c4nc5ccccc5[nH]4)c3)c2)c1.O=C(O)C(F)(F)F`, the Inhibition is 100% in test [1], 63% in test [2] and 13% in test [3].

Regarding `CCc1cc(OC)c(C(=O)NC2CCN(C[C@H](O)c3ccnc4ccc(OC)cc34)CC2)cc1Br`, the results for the Inhibition in test [1], in test [2] and in test [3] were 98%, 56% and 6%, respectively.

`CCOc1ccc(C(=O)Nc2cc3c(c(C(F)(F)F)c2)CCNC3)cc1Cl.Cl`: the Inhibition was determined as 91% in test [1], 1% in test [2] and 4% in test [3].

In the case of `CC(C)[C@H](NC(=O)c1ccc(O)c(-c2ccc(Cl)c(Cl)c2)c1)C(=O)NCCN(C)C`, the Inhibition in test [1] came out at 92%; in test [2] it was 1%; in test [3] it was 0%.

For the compound `COCCN1CCN(Cc2cccc(-c3ccc(-c4nc5ccccc5[nH]4)cc3)c2)CC1.O=C(O)C(F)(F)F`, the Inhibition in test [1] stood at 100%; in test [2] it was 50%; in test [3] it was 9%.

`CN(Cc1ccc(-c2ccc(C(F)(F)F)cc2)cc1)C(=O)Cn1c(CCc2cccc(F)c2F)cc(=O)c2ccc(OCCCN3CCCCC3)cc21.O=C(O)C(O)C(O)C(=O)O`: the Inhibition amounted to 100% in test [1], 90% in test [2] and 79% in test [3].

Consider `Cl.c1ccc(Cn2nnnc2-c2cccc(Nc3ccnc4cc(-c5nccs5)ccc34)c2)cc1`, for which the Inhibition worked out at 87% in test [1], 46% in test [2] and 51% in test [3].

In the case of `O=C(N[C@H]1CCN(Cc2ccc(OCCCN3CCCCC3)cc2)C1)c1ccc2ccccc2c1`, the Inhibition is recorded as 97% in test [1], 32% in test [2] and 8% in test [3].

With `FC(F)(F)c1ccc2c(NN=Cc3cccc(Cl)c3)ccnc2c1`, the Inhibition in test [1] worked out at 93%; in test [2], 59%; in test [3] it was 7%.

As for `Cc1cccc2nc(-c3cccc(-c4cccc(CN5CCC(CO)CC5)c4)c3)[nH]c12.O=C(O)C(F)(F)F`, the figures for the Inhibition in test [1], in test [2] and in test [3] were 100%, 90% and 4%, respectively.

Turning to `Cc1cc(N[C@@H](Cc2ccccc2)C(=O)NCc2cccc(F)c2)nc(NCCc2ccc(F)cc2)n1.O=C(O)C(F)(F)F`, the Inhibition in test [1] turned out to be 99%; in test [2], 69%; in test [3], 0%.

As to `CC(CN1CCN(CC(c2ccc(F)cc2)N2CCN(C)CC2)CC1)C(=O)c1ccc(O)cc1.O=C(O)/C=C\C(=O)O` (stereo not drawn), the values for the Inhibition in test [1], in test [2] and in test [3] were 97%, 10% and 0%, respectively.

With `CN(C)CCNc1cc(-c2cccnc2)nc(-c2ccncc2)n1`, the Inhibition in test [1] came to 100%; in test [2] it was 98%; in test [3], 33%.

Take `Cc1ccc(C)c(Sc2ccc(NC(=O)CN3CCN(C(=O)c4ccco4)CC3)cc2)c1`: the Inhibition came to 96% in test [1], 93% in test [2] and 28% in test [3].

With `COc1ccc(CN2CCC(CNCc3cccc(-c4ccccc4)c3)CC2)cc1.O=C(O)C(F)(F)F`, the Inhibition in test [1] is reported as 100%; in test [2], 92%; in test [3] it was 96%.

`CN(CCN)Cc1cccc(-c2cccc(-c3nc4cc(C(F)(F)F)ccc4[nH]3)c2)c1.O=C(O)C(F)(F)F`: the figures for the Inhibition in test [1], in test [2] and in test [3] were 99%, 98% and 22%, respectively.

Regarding `CNc1nc(Nc2ccccc2C)nc2ccccc12.Cl`, the figures for the Inhibition in test [1], in test [2] and in test [3] were 100%, 81% and 17%, respectively.

Consider `O=C(O)C(F)(F)F.c1cc(CNCCc2ccncc2)cc(-c2ccc(-c3nc4ccccc4[nH]3)s2)c1`, for which the Inhibition was determined as 100% in test [1], 97% in test [2] and 1% in test [3].

Consider `CCCN(Cc1ccc(OCC)cc1)Cc1cc(=O)c2cc(Cl)ccc2[nH]1`, for which the Inhibition in test [1] turned out to be 82%; in test [2], 82%; in test [3], 47%.

Turning to `O=C(/C=C/c1ccc(Cl)c(Cl)c1)NCCCCCN1CCC(NC(=O)c2ccc(F)cc2F)CC1`, the values for the Inhibition in test [1], in test [2] and in test [3] were 96%, 11% and 17%, respectively.

As to `Oc1cc(NC[C@H]2CCC[C@@H]2NCc2cc(Br)cc(Br)c2)nc2ccccc12`, the Inhibition was 100% in test [1], 45% in test [2] and 21% in test [3].

With `CCN(CC)CC(O)CNc1c2ccc([N+](=O)[O-])cc2nc2cc(OC)c(OC)cc12.Cl` (stereo not drawn), the Inhibition turned out to be 100% in test [1], 100% in test [2] and 78% in test [3].

`CNC(=O)c1ccccc1Nc1nc(Nc2cccnc2)ncc1C.Cl`: the Inhibition in test [1] came out at 93%; in test [2], 90%; in test [3] it was 17%.

Regarding `Br.COc1cc(CCON2C(N)=NC(N)=NC2(C)C)cc(OC)c1OC`, the Inhibition came out at 93% in test [1], 95% in test [2] and 59% in test [3].

For `CC1(C)N=C(N)N=C(N)C1c1ccc(Cl)c(Cl)c1.Cl` (stereo not drawn), the Inhibition is reported as 95% in test [1], 0% in test [2] and 47% in test [3].

On to `S=C(NCCCCCN1CCC(c2c[nH]c3ccccc23)CC1)Nc1cccc(I)c1`, for which the Inhibition in test [1] worked out at 99%; in test [2], 14%; in test [3], 69%.

With `NC1CCN(c2nc(NCCc3ccc(O)cc3)nc(NCc3ccccc3-c3ccccc3)n2)CC1.O=C(O)C(F)(F)F`, the results for the Inhibition in test [1], in test [2] and in test [3] were 99%, 32% and 14%, respectively.

For `O=C(NCCCN1CCC(N2CCCCC2)CC1)c1ccc(N2CCOc3ccccc32)s1`, the Inhibition was found to be 100% in test [1], 12% in test [2] and 37% in test [3].

`O=C(Nc1ccc(Cl)c(C(F)(F)F)c1)NC1CCN(CCCCCNC(=O)C2CC2c2ccc(Cl)c(Cl)c2)CC1` (stereo not drawn): the Inhibition was determined as 100% in test [1], 41% in test [2] and 79% in test [3].

As for `COc1ccc2[nH]c(C(=O)Nc3cccc(-c4ccc(CN(C)C)cc4)c3)cc2c1`, the Inhibition in test [1] is reported as 100%; in test [2], 34%; in test [3], 23%.

As for `Cc1cc(C(F)(F)F)cc(-n2ncc(-c3ccc(C(=O)NCCNCc4ccccc4)cc3)c2N)n1.O=C(O)C(F)(F)F`, the Inhibition in test [1] was 91%; in test [2], 9%; in test [3], 98%.

For `COc1ccc2nccc([C@@H](O)CN3CCC(NCCOc4ccc(F)cc4F)CC3)c2c1.O=C(O)C(=O)O`, the Inhibition in test [1] was determined as 100%; in test [2], 68%; in test [3], 13%.

In the case of `O=C(Nc1ccccc1)c1ccc(N2CCC(COc3cccc(C(F)(F)F)c3)CC2)nc1`, the Inhibition in test [1] is on record as 96%; in test [2] it was 83%; in test [3], 11%.

As to `COc1cccc(C=Cc2nc(=O)c3ccccc3o2)c1OC`, the Inhibition is 97% in test [1], 97% in test [2] and 0% in test [3].

Regarding `COc1cccc(CN(C(=O)Nc2ccccc2F)[C@H]2C[C@H]3C(=O)Nc4cc(F)ccc4C(=O)N3C2)c1`, the Inhibition in test [1] was 93%; in test [2], 75%; in test [3] it was 0%.

Regarding `CC(Cc1ccc(OCCN2CCN(c3cccc(C(F)(F)F)c3)CC2)cc1)NCC(O)c1cccc(C(F)(F)F)c1.Cl` (stereo not drawn), the Inhibition in test [1] is 97%; in test [2], 91%; in test [3] it was 11%.

With `Cn1cccc1C(=O)NCC(CCNc1cc(=O)c2ccccc2[nH]1)NCc1cc(Br)cc(Br)c1` (stereo not drawn), the Inhibition amounted to 92% in test [1], 52% in test [2] and 0% in test [3].

For `Br.Clc1ccc(-c2nc(-c3ccncc3)c[nH]2)cc1Cl`, the Inhibition is 96% in test [1], 63% in test [2] and 1% in test [3].

As to `Cc1cc(N[C@@H](CC(C)C)C(=O)NCCc2ccccc2)nc(NCC2CCCCC2)n1.O=C(O)C(F)(F)F`, the Inhibition is 97% in test [1], 65% in test [2] and 19% in test [3].

As for `CCn1ncc(Cl)c1CN(C)S(=O)(=O)c1ccc2ccccc2c1`, the Inhibition is given as 100% in test [1], 91% in test [2] and 16% in test [3].

On to `CCCCNCC(O)COc1ccccc1-c1ccc(N/N=C/c2cccc3ccccc23)nn1` (stereo not drawn), for which the results for the Inhibition in test [1], in test [2] and in test [3] were 99%, 8% and 38%, respectively.

For the compound `COc1ccc(NC(=O)Nc2ccc(-c3cccc(-c4nc5ccccc5[nH]4)c3)cc2)cc1`, the Inhibition in test [1] was found to be 99%; in test [2], 41%; in test [3], 44%.

On to `COc1ccc(Cl)cc1NC(=O)Nc1cc(C)nc2ccccc12`, for which the Inhibition in test [1] is 100%; in test [2], 99%; in test [3], 10%.

As to `Cc1n[nH]c2ccc(-c3cc(OC[C@@H](N)Cc4ccccc4)cnc3-c3ccc(OCc4cccc(F)c4)cc3)cc12.O=C(O)C(F)(F)F`, the Inhibition in test [1] is recorded as 98%; in test [2], 59%; in test [3], 97%.

The values are drawn from ChEMBL document CHEMBL1157539, “Thousands of chemical starting points for antimalarial lead identification” (Nature, 2010).
